Screening results deposited in PubChem BioAssay by Sanford-Burnham Center for Chemical Genomics.
Many of the other results were omitted from the sample, so hits are more common in it than they were.
DUSP3 inh = inhibitors of human VHR1 phosphatase (DUSP3); 50,000 tested, 0.7% active; inhibition, % at 20 µM; recombinant VHR phosphatase, colorimetric substrate read-out; P51452; in the data active = inhibition above about 60%
Target sequence (P51452 whole entry, looked up): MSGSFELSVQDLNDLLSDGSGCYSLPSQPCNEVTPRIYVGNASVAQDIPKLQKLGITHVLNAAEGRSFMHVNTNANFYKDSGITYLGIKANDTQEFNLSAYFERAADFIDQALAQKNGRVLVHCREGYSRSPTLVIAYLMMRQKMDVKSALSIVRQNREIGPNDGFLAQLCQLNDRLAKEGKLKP
The depositor's hits bear a star.

SMILES	DUSP3 inh
Cc1cc(Br)ccc1N1C(=O)/C(=C/c2cc(C)n(C)c2C)C(=O)NC1=S	24.3
COc1ccc(N2C(=O)/C(=C/c3ccc(I)o3)C(=O)NC2=S)cc1	91.6*
Clc1ccccc1CSc1nnnn1-c1ccccc1	-3.7
CCOC(=O)C1CCN(C(=S)NC23CC4CC(CC(C4)C2)C3)CC1	-2.1
O=C(Nc1ccccc1)c1ccc(-n2cnnn2)cc1	0.0
CCOc1cc(/C=N/n2cnnc2)ccc1OCCOc1ccc(C)cc1	-34.1
O=C(O)C12C3CCCC1C32c1ccccc1 (stereo not given)	3.4
COC(=O)C1=CNC=C(C(=O)OC)C1c1cccc(OC)c1OC	-12.5
CCOC(=O)C1=C(C)N=c2s/c(=C\c3cccc(OC)c3O)c(=O)n2C1c1ccc(OC)cc1 (stereo not given)	5.2
CCCOC(=O)c1ccc(NC(=O)/C=C\C(=O)O)cc1	5.7
CCOc1ccc(-c2c(C)sc(N)c2C(=O)OC(C)C)cc1	13.8
O=C(c1nn2c(c1Br)NC(c1cccs1)CC2C(F)(F)F)N1CCCc2ccccc21 (stereo not given)	1.7
O=C(/C=C/c1ccco1)NCc1ccc2c(c1)OCO2	-2.8
CCOC(=O)C1=C(O)/C(=C/c2ccccc2)SC1=Nc1ccccc1	-1.6
CCCCC(=O)Nc1ccc(C(=O)OCCC)cc1	106.8*
CCOC(=O)c1sc(NC(=O)c2ccccc2C)nc1C	-9.8
Cc1c(C(=O)OC(C)C)sc(NC(=O)C2CC2c2ccccc2)c1C#N (stereo not given)	5.8
O=C(Cc1ccccc1)Nc1cccc(-c2nnc(-c3cccc(NC(=O)Cc4ccccc4)c3)o2)c1	22.4
CCOC(=O)c1c(-c2ccc(OC)c(OC)c2)csc1N	98.5*
COC(=O)c1sc(NC(=O)COc2ccc3ccccc3c2)c(C(N)=O)c1C	96.9*
O=C(O)C1C2CCCC1C2c1ccccc1 (stereo not given)	100.8*
COC(=O)/C=C(\C)NCCN/C(C)=C/C(=O)OC	-2.1
CCOC(=O)c1sc(N/N=C/c2ccccc2O)nc1C	-6.6
O=C(CCc1ccccc1)Nc1ccc(Oc2ccccc2)cc1	8.4
Cc1c(C(=O)NCC#N)cccc1[N+](=O)[O-]	-10.5
SMILES	DUSP3 inh
c1ccc(-n2nnnc2SCc2cccc(CSc3nnnn3-c3ccccc3)n2)cc1	11.6
CC1=C(C(=O)OC(C)C)C(c2ccccc2Cl)CC(=O)N1 (stereo not given)	28.6
COc1cc2c(cc1NC(=O)c1ccccc1I)oc1ccccc12	-6.8
Fc1ccc(NC(=S)Nc2cccc3ccccc23)cc1	31.7
COC(=O)C1=C(C)N(C)C(C)=C(C(=O)OC)C1c1cc(OC)c(OC)c(OC)c1	-1.6
COc1ccc(/C=N/N=c2\sc3ccccc3n2C)c(OC)c1	97.7*
COc1ccc(C(=O)O/N=C(\N)c2ccc(OC)c(OC)c2)cc1OC	-7.9
COc1ccc(OCC(=O)Nc2sc3c(c2C(N)=O)CCCC3)cc1	-19.9
O=C(Nc1cccc(Br)c1)C1C2CCC3C(CCC21)C3(Cl)Cl (stereo not given)	-1.8
COc1ccc2ccccc2c1/C=C1/SC(NC(C)=O)=NC1=O	-1.7
O=C1NC(=S)N(c2ccc(Cl)c(Cl)c2)C(=O)/C1=C/c1cccs1	7.3
CC(=O)N/N=C/c1cc(C)n(-c2cccc(Cl)c2)c1C	3.1
COc1cc(/C=C2\C(=O)NN(c3ccc(Cl)c(Cl)c3)C2=O)c([N+](=O)[O-])cc1OC	6.6
CC(NC(=O)CN(c1ccc(Br)cc1)S(C)(=O)=O)c1ccccc1 (stereo not given)	1.9
COc1ccc(N2C(=O)NC(=O)/C(=C/c3ccc(-c4cccc(Cl)c4)o3)C2=O)cc1	5.8
Cc1cc2nc(-c3ccc(N)cc3)oc2cc1C	0.7
COc1ccc(N2C(=O)/C(=C/c3ccc(-c4cc(C(=O)O)ccc4Cl)o3)C(=O)NC2=S)cc1	-8.0
COc1ccc(C2CC(=O)C3=C(C2)Nc2ccccc2NC3c2ccc(-c3ccccc3)cc2)cc1OC (stereo not given)	-15.5
Clc1ccc(CSc2nnnn2-c2ccccc2)cc1	-9.8
CCCOC(=O)c1ccc(NC(=O)COc2ccc(OC)cc2)cc1	-14.0
CCN(CC)C(=O)c1sc(NC(=O)c2ccc(OC)cc2OC)c(C(=O)OC(C)C)c1C	-8.0
Cc1ccc(N2C(=O)CC(=O)NC2=S)cc1	6.5
Cc1ccc(N2NC(=O)/C(=C/c3ccc(-c4ccc5c(c4)COC5=O)o3)C2=O)cc1C	84.9*
COc1ccc(-c2csc(N)c2C(=O)OC(C)C)cc1OC	-14.7
CN1C(=O)NC(=O)/C(=C/c2ccc(-c3ccc(C(=O)O)cc3)o2)C1=O	15.7
SMILES	DUSP3 inh
Cc1ccc(N2NC(=O)/C(=C\c3ccco3)C2=O)cc1C	-12.7
O=C(Nc1nnc(-c2ccco2)s1)c1cccc2ccccc12	-19.8
S=C(Nc1ccc2c(c1)oc1ccccc12)Nc1cccc2ccccc12	105.7*
COc1cc(/C=N/n2cnnc2)ccc1OCCOc1ccc(C(C)(C)C)cc1	-1.2
CCOC(=O)c1c(NC(=O)c2cccc(C)c2)sc(C(=O)Nc2ccccc2F)c1C	-7.9
CCOC(=O)c1sc(N/N=C/c2cccc(O)c2)nc1C	96.7*
O=C(O)C1C2CC/C=C\CC/C=C/CCC21 (stereo not given)	17.9
O=C(Nc1c(Cl)cccc1Cl)C1C2CC/C=C\CC/C=C/CCC21 (stereo not given)	111.6*
COc1ccc(C2OCC3C(C)C=C(C)C2C3C)cc1 (stereo not given)	-16.0
CC1=C(C(=O)OC(C)C)C(c2ccccc2F)CC(=O)N1 (stereo not given)	117.7*
CCOC(=O)C1=C(O)/C(=C/c2ccc(-c3ccccc3)cc2)SC1=Nc1ccc(OC)cc1	114.6*
CCC(CC)NCc1c[nH]c2ccccc12	-12.0
Cc1ccccc1C(=O)Nc1sc2c(c1C(=O)N1CCN(C)CC1)CCCCC2	-5.5
O=C(NC(=S)Nc1ccc2oc3ccccc3c2c1)c1ccccc1	7.0
CCOc1ccc(NC(=O)c2c(NC(C)=O)sc3c2CCCC3)cc1	5.7
CCOc1cc(/C=N/n2cnnc2)ccc1OS(=O)(=O)c1ccccc1	10.4
O=C(c1ccccc1)c1cc(Cl)ccc1N=Cc1ccc(Br)s1	-1.8
Cc1cccc(C(=O)N/C(=C/c2ccc(Br)cc2)C(=O)NN)c1	4.0
CCOC(=O)c1c(N)sc(C)c1-c1ccc(CC(C)C)cc1	63.6*
CN1C(=O)/C(=C\c2ccc([N+](=O)[O-])o2)SC1=S	-3.6
Cc1ccc(C)c(NC(=O)COc2cccc(C)c2C)c1	35.2
O=C(Nc1ccccc1)Nc1nc(C(c2ccccc2)c2ccccc2)cs1	88.4*
CCOc1cc(/C=N/Nc2nc(N3CCOCC3)nc(N3CCOCC3)n2)ccc1OCc1ccccc1	-18.9
Cc1cc(=O)oc2c(C)c(OCC(=O)c3ccc(Cl)cc3)ccc12	-3.6
Cc1cccc(C(=O)Nc2c(C(=O)N3CCN(C)CC3)cnn2-c2ccccc2)c1	-6.0
COc1cc(NC(=O)COc2ccccc2)cc(OC)c1	-4.7
O=C(/C=C/c1ccc(-c2ccccc2[N+](=O)[O-])o1)NCc1ccccc1	2.4
C=CCNC(=O)CN(c1ccc(C)cc1)S(=O)(=O)c1ccc(OCC)cc1	2.6
CC1=C(C(=O)OC(C)C)C(c2ccccc2Br)CC(=O)N1 (stereo not given)	101.5*
